High-throughput results deposited in PubChem by several laboratories.
cytoskel mod: modifiers of F-actin cytoskeleton organization, primary screen, imaging, HUVEC, phalloidin staining, high-content imaging. HUVEC TNFa F-actin phalloidin imaging. inhibition, % at 2 µM. actives 0.18% (n = 91,000);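 active = inhibition above the batch mean plus 3 SD and confirmed as a hit by visual image inspection, cut at about 30% in these data, passing the limit was not always enough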
CYP2C9 inh: blockers of cytochrome P450 2C9 activity – biochemical, luminescence, ADME assay, primary screen. P11712. CYP2C9 Supersomes, luciferin-H conversion. inhibition, % at 5 µM. actives 20% (n = 96,000). AID 777, 2007;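 active = blocking of liver enzyme CYP2C9 beyond about 50% at 5 µM, limit read from the data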
CYP2C9 act: human CYP2C9 activators, primary screen, biochemical, luminescence; recombinant CYP2C9, luciferin-H conversion; active compounds read high; factor 1 = untreated enzyme, 0 = blocked; actives 1.4% (n = 96,000); activation factor at 5 µM;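 active = activation factor of 2 or more for CYP2C9 at a 5 µM dose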;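 note: 0 = sulfaphenazole-blocked wells and 1 = vehicle-only wells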
E-sel TNF inh: E-selectin induction blockers in HUVEC – imaging, immunofluorescence, high content, primary screen. HUVEC TNFa-induced E-selectin immunofluorescence. inhibition, % at 2 µM. actives 0.71% (n = 120,000);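 active = inhibition above the batch mean plus 3 SD, and confirmed as a hit on visual image review, cut at about 43% in these data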;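 note: 0% = TNF-stimulated DMSO wells and 100% = unstimulated control wells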
CYP2C19 activ: human CYP2C19 activators, primary screen, biochemical, luminescence; 96,000 tested, under 10 active; activation factor at 5 µM; AID 1025, 2008; Cytochrome P450 2C19 (Homo sapiens), P33261; recombinant CYP2C19, luciferin-H EGE luminescence; active compounds read high; 0 = fully inhibited enzyme, 1 = untreated enzyme;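 active = activation factor of at least 2 at 5 µM in the primary screen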;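 note: 0 = wells with 2.5 mM tranylcypromine and 1 = vehicle-only wells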
Target sequence (P33261 whole entry, looked up): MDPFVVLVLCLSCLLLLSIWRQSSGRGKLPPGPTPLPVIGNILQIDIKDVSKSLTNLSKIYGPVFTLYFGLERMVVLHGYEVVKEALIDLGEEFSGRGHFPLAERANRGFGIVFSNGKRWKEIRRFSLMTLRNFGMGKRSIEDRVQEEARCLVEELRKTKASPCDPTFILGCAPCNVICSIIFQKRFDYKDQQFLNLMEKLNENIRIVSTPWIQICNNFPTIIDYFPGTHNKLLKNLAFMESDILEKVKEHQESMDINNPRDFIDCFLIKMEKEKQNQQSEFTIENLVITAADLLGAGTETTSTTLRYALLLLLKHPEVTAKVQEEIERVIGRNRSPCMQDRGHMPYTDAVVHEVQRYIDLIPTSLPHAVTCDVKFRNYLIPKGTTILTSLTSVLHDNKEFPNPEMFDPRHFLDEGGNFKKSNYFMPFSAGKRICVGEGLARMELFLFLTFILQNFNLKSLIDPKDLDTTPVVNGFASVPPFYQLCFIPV
CYP2C19 inhib: blockers of cytochrome P450 2C19 activity – biochemical, luminescence, ADME assay, primary screen; P33261; CYP2C19 Supersomes, luciferin-H EGE luminescence, 30 min; inhibition, % at 5 µM; actives 21% (n = 96,000); AID 778, 2007;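 active = CYP2C19 inhibition above a set limit at 5 µM in the primary screen, cut at about 50% in these data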;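 note: plate controls were negative control wells for no effect and 2.5 mM tranylcypromine positive control for full effect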
Numbers without * were called inactive; · = not tested or not shown. The list is not random: actives were taken first. Their share in the collection is about 22%.

SMILES | cytoskel mod | CYP2C9 inh | CYP2C9 act | E-sel TNF inh | CYP2C19 activ | CYP2C19 inhib
Cc1cccc(NC(=O)Cn2cnc3ccccc3c2=O)c1C | -5 | 10 | 0.9 | · | 0.9 | 8
COc1ccc(Cl)cc1NC(=O)CN(C)CC(=O)Nc1ccccc1C(F)(F)F | · | · | · | 9 | · | ·
CCOC(=O)C1=C(C)N=C2SC(C(=O)OC)=CC(=O)N2C1c1ccc(F)cc1 (configuration not stated) | 9 | 18 | 0.8 | -10 | 0.5 | 50*
Cc1ccc(NC(=O)CCC2CC(C)(C)OC2=O)cc1 (configuration not stated) | · | · | · | -13 | · | ·
O=C(O)CSCC(=O)Nc1ccc(C2CCCCC2)cc1 | 3 | 64* | 0.4 | -6 | 1 | 3
O=C(Cc1coc2ccc3ccccc3c12)Nc1nnc(C2CC2)s1 | 3 | -3 | 1 | -7 | 0.9 | 8
COC(=O)Cn1cnc2sc(C)c(S(=O)(=O)N3CCN(c4ccccc4OC)CC3)c2c1=O | -5 | 51* | 0.5 | · | 0.7 | 27
CCOC(=O)c1cc(-c2ccccc2)sc1NC(=O)CN1C(=O)NC(CC)(c2ccccc2)C1=O (configuration not stated) | -32 | 89* | 0.1 | · | 0.7 | 30
Cn1cnnc1SCc1ccc(C#N)cc1 | 27 | -36 | 1.4 | · | 1 | -4
O=C(O)c1cc(S(=O)(=O)Nc2ccc3c(c2)OCCO3)c(Cl)cc1Cl | · | 51* | 0.5 | -30 | 0.9 | 15
COc1ccc(-c2nc(-c3ccncc3)no2)cc1OC | · | 60* | 0.4 | -42 | 0.1 | 88*
CC(=O)COc1ccc2c3c(c(=O)oc2c1C)CCCCC3 | 7 | 15 | 0.9 | 1 | 0.2 | 83*
Cc1ccccc1C(=O)Nc1nc(=S)ss1 | -14 | 81* | 0.2 | 3 | 1 | 0
O=C(NNC(=S)Nc1ccccc1)c1ccccc1[N+](=O)[O-] | · | · | · | -1 | · | ·
CCNC(=O)/C=C1\NC(C)(C)Cc2c1ccc1ccccc21 | 13 | 90* | 0.1 | 13 | 0.2 | 83*
COc1cccc2c1OC1(C)CC2NC(=O)N1c1cccc(C(=O)N2CCN(c3ccccn3)CC2)c1 (configuration not stated) | 4 | 1 | 1 | 10 | 1.1 | -10
COc1ccc(-c2cc(C(=O)N3CCOCC3)c3cc(C)ccc3n2)cc1 | 13 | 59* | 0.4 | 7 | 0.7 | 33
Cc1cc(C(=O)Nc2ccccc2)oc1C | -1 | -7 | 1.1 | -13 | 0.8 | 24
O=C(NCc1csc(-c2ccccc2)n1)c1ccco1 | -7 | 14 | 0.9 | · | 0.2 | 84*
CCCc1nc(SCC(=O)N2c3ccccc3CC2C)c2c(C)c(C)sc2n1 (configuration not stated) | 11 | 94* | 0.1 | · | 0.4 | 64*
Cn1c(SCC(=O)Nc2nc3c(s2)CCCC3)nnc1-c1ccccc1 | -7 | 42 | 0.6 | 5 | 0.7 | 33
NC(=O)c1ccccc1NS(=O)(=O)c1cccs1 | 1 | -90 | 1.9 | 9 | 0.9 | 14
O=C(COc1ccccc1)N1CCN(S(=O)(=O)c2ccc(Cl)cc2)CC1 | -5 | 21 | 0.8 | · | 1.1 | -6
CS(=O)(=O)N(CCc1ccccc1)CC(=O)NCc1ccccn1 | 17 | 18 | 0.8 | -37 | 0.6 | 36
CCCCOc1ccc(C(=O)N2CCC(C)CC2)cc1 | -4 | 54* | 0.5 | -7 | 0.3 | 70*
SMILES | cytoskel mod | CYP2C9 inh | CYP2C9 act | E-sel TNF inh | CYP2C19 activ | CYP2C19 inhib
CCc1cc(C(=O)Cc2ccc(F)cc2)c(O)cc1O | · | · | · | -8 | · | ·
O=C1CC(=O)C(n2cncn2)C(c2ccc(Cl)cc2Cl)C1 (configuration not stated) | · | 74* | 0.3 | · | 0.9 | 10
COc1cc(OC)cc(-c2cc3nc(C)c(CCC(=O)O)c(C)n3n2)c1 | 14 | 24 | 0.8 | · | 0.8 | 19
COc1ccccc1NC(=O)Nc1ccc2c(c1)nc(C)n2C | · | · | · | -12 | · | ·
Cc1c(C(=O)OCC(=O)N2c3ccccc3CC2C)oc2ccccc12 (configuration not stated) | -8 | · | · | -3 | · | ·
c1ccc(SCCc2ccncc2)cc1 | -9 | 81* | 0.2 | 6 | 0 | 95*
O=C(Nc1ccc(Cl)c(Cl)c1)Oc1ccc(NC(=O)c2ccco2)cc1 | 7 | -13 | 1.1 | · | 1.1 | -6
N#Cc1cccc(NC(=O)COC(=O)c2cccc(N3C(=O)c4ccccc4C3=O)c2)c1 | · | · | · | 6 | · | ·
O=C(CN(Cc1ccco1)C(=O)CNS(=O)(=O)c1ccccc1)NCc1ccccc1 | 9 | 27 | 0.7 | 10 | 0.4 | 61*
CCc1ccccc1NC(=O)NC1CCCCC1 | 6 | 3 | 1 | 23 | 0.8 | 19
CCCCCCC1CCC(c2nc(-c3ccncc3)no2)CC1 (configuration not stated) | 14 | 63* | 0.4 | 3 | 0.1 | 89*
Cc1cc(CNC(=O)CCc2nnc(CCCc3ccccc3)o2)nn1C | · | · | · | 5 | · | ·
Cc1ccc(CNC(=O)CSc2ncccn2)cc1 | -9 | 14 | 0.9 | 3 | 0.2 | 77*
C=CCc1cccc(CNc2nc3ccccc3n2CC)c1O | -10 | -106 | 2.1* | 33 | 0.6 | 43
O=C(Nc1ccccc1)/C(=C\c1ccncc1)NC(=O)c1ccccc1 | -1 | 96* | 0 | 6 | 0 | 100*
COc1cc(C)nc(N2CCCC(C(=O)Nc3ccccc3Br)C2)n1 (configuration not stated) | · | · | · | -12 | · | ·
COC(=O)C1CCN(C(=O)c2sc3nc(-c4ccc(F)cc4)cn3c2C)CC1 | 10 | 62* | 0.4 | -38 | 0.6 | 39
Cc1ccc(Sc2ccc(/C=N/O)cc2[N+](=O)[O-])cc1 | -10 | 64* | 0.4 | -8 | 1 | 0
COC(=O)CN1C(=O)C(O)(CC(=O)c2cccc(Br)c2)c2ccccc21 (configuration not stated) | -17 | 12 | 0.9 | 0 | 0.6 | 41
CCOC(=O)N1CCN(C(=O)c2nn(-c3cc(OC)cc(OC)c3)c(=O)c3ccccc23)CC1 | · | 80* | 0.2 | -18 | 0.4 | 63*
COc1ccc(OC)c(NC(=O)Nc2nnc(N3CCC(C)CC3)s2)c1 | · | · | · | -27 | · | ·
CCCNC(=O)N1CCN(S(=O)(=O)c2ccc(C)cc2)CC1 | 35 | -6 | 1.1 | 1 | 0.9 | 9
O=C(c1ccccc1NS(=O)(=O)c1ccc2c(c1)OCCO2)N1CCOCC1 | -10 | · | · | 21 | · | ·
O=C(O)CN1CCN(Cc2ccc(F)cc2Cl)C1=O | · | · | · | -41 | · | ·
